Results on 16 compounds are retold here after PubChem BioAssay (NCI).

What all share (assay): NCI-60 one-dose screen, 48 h (100 = growth as untreated, 0 = no growth, -100 = all killed)
Holding throughout (conditions): 10 µM unless noted

Test [1] has as its system MOLT-4 leukemia.
The subject of test [2] is SR leukemia.
Test [3] concerns RPMI-8226 leukemia.
Test [4] concerns OVCAR-8 ovarian.
In test [5] the test system is OVCAR-5 ovarian.
The test system of test [6] is OVCAR-4 ovarian.
Test [7] concerns SK-OV-3 ovarian.
Test [8] deals with IGROV1 ovarian.
For test [9], the system named is HS 578T breast.
Test [10] concerns NCI/ADR-RES ovarian.
The subject of test [11] is T-47D breast.
Test [12] deals with BT-549 breast.
The test system of test [13] is MDA-MB-435 melanoma.
In test [14] the test system is SW-620 colon.
The subject of test [15] is MCF7 breast.
The test system of test [16] is HCT-116 colon.
Test [17] concerns HCC-2998 colon.
For test [18], the system named is KM12 colon.
Test [19] relates to OVCAR-3 ovarian.

“And” between values parts separate entries of the source, which are not always exact repeats. Equal entries are not always repeated. This is part of a sample that, as a whole, favours compounds with a hit. Of some 83,000 tested, about 20% had one in any assay.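 In brief: 96-well plates, 48 h treatment, single concentration, percent growth endpoint.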 Unmarked numbers belong to inactive results. The source made the active and inactive calls. The calls were made as follows: active = growth percent below 10; inactive = the rest.

For the compound `CC[C@H](C)[C@H](NC(=O)CN(C)C)C(=O)N(C)[C@H](C[C@@H](OC(C)=O)c1nc(C(=O)NC23CC(C(=O)OC)(C2)C3)cs1)C(C)C`, the growth in [1] was 12.3%; in [2] it was 17.8%; in [3], 18.8%; in test [4], 19.1%; in [5] it was 71.9%; in [6], 47.9%. The growth was 32.6% in [7]; 33% in test [8]; 31.9% in test [9]; 77.8% in test [10]; 50.4% in [11]; 14.2% in test [12]. Also, the growth in test [13] was -38.9% (active); in test [14], 30.9%; in [15], 17.9%; in [16] it was 4.85% (active); in test [17] it was 20.4%; in [18], 11.4%.
Take `CNC(=O)O/N=C(\SC)C(=O)N(C)C`: the growth in test [1] was 86.5%; in test [2] it was 72.2%; in test [3], 86%; in test [4], 97.7%; in [5] it was 101%; in [6] it was 119%. The growth in test [7] is 102%; in test [8] it was 110%; in test [9], 96.4%; in test [10] it was 96.4%; in test [11], 97.1%; in test [12], 101%. In addition, the growth is 116% in test [13]; 106% in test [14]; 103% in test [15]; 105% in test [16]; 77.4% in test [17]; 102% in test [18].
Consider `C[C@]12CCc3sc(Nc4ccc(F)cc4)nc3C1=CC[C@@H]1[C@@H]2CC[C@]2(C)C(=O)CC[C@@H]12`, for which the growth was 15.8% in test [1]; 19.5% in test [2]; 2.21% (active) in test [3]; 68.4% in test [4]; 100% in test [5]; 90% in test [7]. Also, the growth in [8] was 75.2%; in test [19] it was 24.1%; in test [9], 55.3%; in test [10], 80.3%; in test [11], 80%; in test [12], 43.8%. Moreover, the growth in [13] is 57%; in test [14], 35.4%; in test [15] it was 20%; in [16], 17.7%; in test [17], 95.1%; in [18] it was 72.2%.
On to `CN1[C@@H](CC(=O)c2ccccc2)CCC[C@H]1CC(=O)c1ccccc1`, for which the growth is 111% in [1]; 111% in test [2]; 120% in test [3]; 93.3% in test [4]; 101% in test [5]; 117% in test [7]. Besides, the growth in [8] is 26.5%; in [19], 101%; in test [9], 83%; in test [10] it was 99%; in test [11], 103%; in test [13], 97.5%. In addition, the growth in [14] was 112%; in [15], 93.3%; in [16], 101%; in test [17] it was 126%; in test [18], 110%.
For `C[C@]12CCc3sc(Nc4ccc(O)cc4)nc3C1=CC[C@@H]1[C@@H]2CC[C@]2(C)C(=O)CC[C@@H]12`, the growth in [1] was 11%; in test [2], 9.6% (active); in [3], -24.5% (active); in test [4], 35.9%; in test [5] it was 117%; in [7] it was 108%. Further, the growth was 13.1% in test [8]; 68.6% in test [10]; 10.6% in test [11]; 45.6% in [12]; 35.3% in test [13]; -32.2% (active) in test [14]. The growth in [15] is 3.11% (active); in [16], -72.4% (active); in [17], 97.7%; in test [18], 46.7%.
For the compound `Cc1cc(NC(=O)NCCCOc2ccc(N3C(N)=NC(N)=NC3(C)C)cc2Cl)ccc1S(=O)(=O)F`, the growth in [1] is 37.5%; in test [2], 22.4%; in test [3], 36.6%; in test [4], 31.7%; in test [5], 43.1%; in test [7], 65.3%. Also, the growth was 25% in test [8]; 24.2% in test [19]; 60.3% in test [9]; 100% in test [10]; 51.1% in test [11]; 59.9% in test [12]. In addition, the growth is 27.7% in test [13]; 18.5% in test [14]; 25.5% in [15]; 17.8% in test [16]; 7.8% (active) in test [17]; 20.9% in test [18].
On to `C/C=C(/C)C(=O)O[C@H]1CC[C@@]2(C)[C@@H]3CC[C@H]4[C@]5(O)C[C@H](O)[C@@]6(O)[C@@H](CN7C[C@@H](C)CC[C@H]7[C@@]6(C)O)[C@]5(O)C[C@@]42O[C@@]13O`, for which the growth in [1] is 112%; in test [2], 97.4%; in test [3], 113%; in test [4], 91.9%; in [5], 103%; in test [7], 118%. Further, the growth in test [8] was 49.3%; in test [9], 116%; in test [10] it was 111%; in test [11] it was 118%; in [13], 108%; in [14], 111%. Moreover, the growth in test [15] was 98.3%; in test [16], 47.5%; in [17], 137%; in [18] it was 122%.
`CC1(C)C2CCC1(CS(=O)(=O)O)C(=O)C2` (stereo not drawn): the growth in test [1] is 112% and 110%; in [2], 105% and 117%; in [3] it was 91.4%; in [4], 99.7% and 103%; in test [5], 91.9% and 101%; in [7], 98.4% and 115%. The growth in [8] was 86.8% and 115%; in [19], 102% and 114%; in test [10] it was 104% and 112%; in [11], 87.1% and 115%; in [12] it was 95.3% and 94.8%; in test [13] it was 96.1% and 105%. Moreover, the growth in [14] was 99% and 111%; in test [15], 101% and 112%; in test [16] it was 97.9% and 101%; in test [17], 92.2% and 133%; in test [18], 101% and 104%.
Take `CCCCS(=O)(=O)Cl`: the growth in [1] was 116%; in test [2], 104%; in test [3] it was 109%; in [4], 105%; in [5], 104%; in [7] it was 110%. The growth was 116% in [8]; 120% in test [19]; 102% in [9]; 107% in test [10]; 100% in [11]; 104% in [12]. Moreover, the growth in test [13] is 108%; in [14] it was 112%; in test [15], 97.7%; in test [16], 97.6%; in [17], 124%.
Regarding `CC1(C)C=Cc2c(ccc3c2[N+]([O-])=C2C3=C[C@@]34NC(=O)[C@]5(CCCN5C3=O)C[C@@H]4C2(C)C)O1`, the growth in test [1] was 28.7%; in test [2], 15.4%; in test [3], 24.6%; in test [4], 42.7%; in test [5] it was 56.6%; in test [7], 85.5%. For the same compound, the growth in [8] is 55.6%; in test [19], 25%; in [9], 90.8%; in test [10], 54.6%; in test [11], 53.2%; in test [12] it was 39.8%. In addition, the growth in test [13] was 47.3%; in [14], 12.9%; in test [15], 17.9%; in test [16] it was 17.4%; in test [17], 78.1%; in test [18], 47.5%.
For `CC1(C)N=C(N)N=C(N)N1c1ccc(CCC(=O)Nc2ccc(S(=O)(=O)F)cc2)cc1`, the growth in [1] was 26.1%; in test [2], 15.7%; in test [3], 34.4%; in test [4], 36.7%; in [5], 34%; in test [7], 67.8%. Moreover, the growth is 25.8% in test [8]; 96.7% in test [19]; 82% in test [9]; 117% in [10]; 88.9% in test [11]; 58.7% in [12]. The growth in [13] is 20.8%; in test [14], 25.8%; in test [15], 24.9%; in [16], 12.3%; in test [17], 42.3%; in [18], 13.3%.
In the case of `O=S(OO)c1cc(Cl)c(O)c(Cl)c1` (stereo not drawn), the growth in test [1] is 103%; in test [2], 95.1%; in [3], 99.9%; in [4] it was 101%; in test [5], 107%; in test [7] it was 103%. Besides, the growth in test [8] is 104%; in [19], 114%; in [9], 104%; in [10], 101%; in test [11] it was 87.6%; in test [12], 89.1%. Further, the growth in test [13] was 97.1%; in [14], 98.3%; in [15] it was 78.6%; in test [16], 105%; in [17] it was 95.5%; in [18] it was 108%.
Take `COC(=O)CCP(CCC(=O)OC)c1ccccc1`: the growth is 113% in [1]; 106% in test [2]; 113% in [3]; 105% in test [4]; 103% in test [6]; 101% in test [7]. In addition, the growth in test [8] is 110%; in [19], 107%; in test [9] it was 114%; in test [10], 106%; in test [11], 112%; in test [12], 90%. In addition, the growth was 97.2% in test [13]; 105% in [14]; 97.6% in test [15]; 97.6% in test [16]; 104% in test [17].
Take `COc1ccn(C)c(=O)c1C#N`: the growth in test [1] is 106%; in test [2] it was 90%; in test [3] it was 102%; in [4], 96.3%; in [5] it was 105%; in [7], 91.9%. Besides, the growth in test [8] is 98.7%; in test [19] it was 93.8%; in test [9] it was 105%; in [10], 102%; in [11], 81.6%; in test [12] it was 103%. Moreover, the growth in test [13] is 107%; in test [14], 94.1%; in test [15] it was 93%; in test [16], 97%; in test [17], 101%; in test [18] it was 96.6%.
Consider `COc1cc(-c2ccc(N)c(OC)c2)ccc1N`, for which the growth in [1] is 173%; in [2] it was 143%; in [3], 96.5%; in test [4], 114%; in [5], 94.4%; in test [7] it was 105%. The growth in test [8] was 120%; in test [19] it was 104%; in test [9], 105%; in [10], 105%; in test [11] it was 96.4%; in test [12], 95.6%. Further, the growth in [13] is 107%; in test [14], 100%; in test [15], 99.8%; in test [16] it was 112%; in test [17] it was 124%.
In the case of `COc1cc(/C=C\[N+](=O)[O-])ccc1OCc1ccccc1`, the growth in test [1] is 1.1% (active); in test [2], -24.2% (active); in test [3] it was -45.6% (active); in test [4], 52.9%; in test [5] it was 98.5%; in test [7], 91.4%. Moreover, the growth was 7.94% (active) in test [8]; 42.9% in [9]; 69.2% in test [10]; 49% in [11]; 37.2% in test [12]; 20% in [13]. In addition, the growth in test [14] was 47.4%; in [15] it was 9.62% (active); in test [16] it was 1% (active); in [17], -70.4% (active); in [18], 23.6%.
